Hits are enriched below; roughly 19% of the tested compounds scored in any of these assays.
DT40 TDP1 no CPT: qHTS for Inhibitors of human tyrosyl-DNA phosphodiesterase 1 (TDP1): qHTS in cells in absence of CPT | DT40 Tdp1-/- hTDP1 cells, no CPT, ATP luminescence, 48 h | Potency, µM (top dose mostly 46.2 µM), for inactives: top-dose activity change, negative = growth inhibition, actives largely listed as inhibitors | 420,000 compounds, 15% hits | AID 686978, 2013; further: potency means the concentration at half of the fitted maximal effect; nearly all actives have a fitted effect of over 55% in size
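A cellular qHTS used chicken DT40 cells lacking endogenous Tdp1 but carrying stably transfected human TDP1. Compounds were applied without camptothecin, and cell growth kinetics were judged by ATP-dependent luminescence after ≥48 hr.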
DT40 TDP1 CPT: growth inhibition of DT40 Tdp1-/-;hTDP1 cells with camptothecin (screen for TDP1 inhibitors). chicken DT40 Tdp1-/-;hTDP1 cells + 20 nM CPT, ATP luminescence, 48 h. Potency, µM (top dose mostly 46.2 µM), for inactives: at the highest dose activity change, negative = growth inhibition, hits mostly inhibitors. 420,000 compounds, 12% hits; further: potency means the concentration at half of the fitted maximal effect; nearly all actives have a fitted effect of over 55% in size
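Cell growth measured by CellTiter-Glo luminescence after a minimum 48 h, 37 C compound exposure with 20 nM CPT in Tdp1-knockout DT40 cells stably expressing hTDP1, seeded 400/well; qHTS titration format.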
IL-1B inflam inh: inhibitors of inflammasome signaling (IL-1 beta secretion); activity change, % at 57.5 µM; AID 743279; THP-1 LPS/ATP IL-1B secretion, AlphaLISA, 16 h; hits give low values; 360,000 compounds, 4.7% hits; in the data active means activity change below about -50%; inconclusive means mostly about -30% to -49%
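THP-1 cells pretreated 1 hr with compounds (up to 57.5 uM final), then stimulated with LPS (250 ng/mL final) plus ATP (1.25 mM final); secreted IL-1B measured by AlphaLISA after 16 hr, decreased signal indicating inhibition.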
HT1080 IDH1KD tx: kills HT-1080 cells with IDH1 knockdown; HT-1080 IDH1 knockdown viability, ATP luminescence, 48 h; 360,000 compounds, 2% hits; Potency, µM (top dose mostly 46.1 µM), without a hit: at the top dose activity, negative = toxicity, hits mostly cytotoxic;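 further: potency means the concentration at half of the fitted maximal effect; 0% = DMSO wells and -100% = cell-free medium wells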
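Luminescent ATP read-out (CellTiter-Glo, 10 min at room temperature) after 48 h compound exposure at 37 °C gave viability of IDH1-knockdown HT-1080 cells. Activity was normalised to DMSO and cell-free wells, then fitted as concentration-response curves.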
HT1080-NT tox: kills 2HG-producing HT-1080-NT fibrosarcoma cells | HT-1080-NT fibrosarcoma viability, CellTiter-Glo ATP luminescence, 48 h | Potency, µM (titrated, usually from 46.1 µM), for inactives: at the highest dose activity, negative = less viability, usual class: cytotoxic | 360,000 compounds, 1.6% hits;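 further: NT is the 2HG producing partner of a matched IDH1 knockdown line; potency means the concentration at half of the fitted maximal effect; 0% = DMSO-treated cells and -100% = media-only wells without cells; nearly all actives have a fitted effect of over 55% in size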
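Read-out is CellTiter-Glo luminescence after 10 minutes at room temperature, following 48 hours' compound treatment of HT-1080-NT cells (750 cells/well, RPMI, 5% FBS, 37 degrees C).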
The depositor's hits bear a star; i = inactive; ? = inconclusive; / = no result given; ! = not confirmed by another sample; [ ] = another dose, or the depositor's remark. Unless noted, the call rests on the fitted dose curve; in most records, active means well fitted curve in the direction sought with a large enough effect; inconclusive means small, poorly fitted or top-dose-only effect, or another doubt; inactive means no such curve, though single readings can be large; an effect the other way counts as inactive or inconclusive. Unless noted, on the % scale 0 is the no-effect control and ±100 the full control effect.

SMILES | DT40 TDP1 no CPT | DT40 TDP1 CPT | IL-1B inflam inh | HT1080 IDH1KD tx | HT1080-NT tox
O=[N+]([O-])c1ccc(N/N=C/c2c[nH]c3ccccc23)c(S(=O)(=O)Nc2ccc(Cl)cc2)c1 | 23.1µM* | ? | -7.4 | -22.5% | -2.0%
COc1ccccc1CNc1nc2cc(-c3ccc(OC)c(OC)c3)sc2c(=O)n1C | 16.4µM* | 23.1µM* | -19.4 | -11.4% | -24.0%
O=C1Nc2cc(C(=O)N3CCOCC3)ccc2S/C1=C/c1ccccc1F | ? | 16.4µM* | -19.7 | 0.9% | 6.8%
NC(=O)c1ccsc1NC(=O)COC(=O)Cc1ccccc1[N+](=O)[O-] | 20.6µM* | 23.1µM* | 39.0 | -14.1% | -4.5%
CC1CCC(NC(=O)C2CCC(CNS(=O)(=O)c3cccc4cccnc34)CC2)CC1 (stereo not drawn) | -14.0% | ? | 37.3 | -7.8% | -2.7%
c1ccc(-c2noc(-c3ccc4ccccc4c3)n2)nc1 | 23.1µM* | ? | 14.6 | -24.9% | -19.0%
CCCCN1/C(=C/c2ccc3ccccc3[n+]2CC)Sc2ccccc21 | 0.231µM* | 0.259µM* | -98.0* | 14.6µM* | ?
Cc1ccc(N=C2NC(=O)/C(=C/c3cccn3C)S2)c(C)c1 | 6.51µM* | ? | -20.9 | -20.3% | -18.3%
COc1ccc2[nH]c(=O)c(CNc3ccccc3)cc2c1 | ? | 4.11µM* | -6.5 | -0.5% | -1.0%
Cc1ccccc1OCCNc1cc(N2CCN(CCO)CC2)ccc1[N+](=O)[O-] | ? | ? | -76.3* | 14.6µM* | ?
COc1cc(NC(=O)CN2C(=O)C(C)N(c3ccc(C)cc3)C2=O)cc(OC)c1 (stereo not drawn) | -12.0% | -7.7% | -10.3 | -1.7% | 3.4%
Cc1cc2c(cc1C)-n1nnnc1C(N1CCN(CC(=O)N3CCCC3)CC1)C(=O)N2 (stereo not drawn) | -16.6% | -20.6% | 0.0 | 15.2% | 22.2%
CNC(=O)C1CCN(S(=O)(=O)c2c(C)noc2/C=C/c2cccc(OC)c2)CC1 | -14.8% | 2.5% | -20.4 | -3.8% | -2.4%
COc1cccc(CNC(=O)Cn2ncc3c(=O)oc4ccccc4c32)c1 | ? | ? | 26.8 | 7.0% | -17.4%
O=C(CCC(=O)NCc1ccccc1)NCc1ccccc1 | -4.2% | 1.4% | 22.9 | 7.2% | 12.0%
CCOc1ccc(Cc2nccc3cc(OCC)c(OCC)cc23)cc1OCC | 5.8µM* | 5.8µM* | / | / | /
CCOC(=O)C1=C(C)Nc2nc3ccccc3n2C1c1ccccc1 (stereo not drawn) | -29.4% | -21.6% | -6.8 | -1.9% | 11.6%
CC(Oc1cccc(Cl)c1)C(=O)NNC(=O)c1cccnc1 (stereo not drawn) | 11.5% | 0.5% | 4.3 | 4.8% | 0.6%
CN1CCc2c(OCc3ccc(F)cc3)cccc2C1=O | ? | -20.9% | -21.3 | -12.9% | -4.7%
c1ccc(-c2noc(-c3cccnc3)n2)nc1 | ? | -23.4% | 1.0 | -28.7% | -11.8%
CCc1ccc(-c2nc(CSCC(=O)N3CCN(c4ccccn4)CC3)c(C)o2)cc1 | 18.4µM* | 23.1µM* | ? | ? | 2.0%
Cc1ncc2c(c1CNC(=O)c1ccc3c(c1)OCO3)CCN(C(=O)c1cnsn1)C2 | -1.7% | 6.3%[9.04 µM] | / | / | /
COc1ccccc1-c1nn2c(-c3cc(C)[nH]n3)nnc2s1 | 7.94µM* | 8.91µM* | / | / | /
Cc1ccc(CNC(=O)C(=O)NCCC2CCCCN2S(=O)(=O)c2ccccc2)cc1 (stereo not drawn) | 14.6µM* | ? | -4.7 | -24.9% | -15.7%
CN(CCc1ccccc1)C(=O)c1cccc(NC(=O)Cc2cccc(NC(=O)C3CCN(C(=O)C4CCC4)CC3)c2)c1 | 14.6µM* | ? | 1.0 | -0.5% | -0.7%
SMILES | DT40 TDP1 no CPT | DT40 TDP1 CPT | IL-1B inflam inh | HT1080 IDH1KD tx | HT1080-NT tox
c1ccc(NC2=NCCN2CCC2CCCC2)cc1 | -17.7% | ? | -9.4 | 12.6% | 9.0%
O=C1C2CC=CCC2C(=O)N1c1nc2n(n1)C(c1ccccc1)CC(c1ccccc1)N2 (stereo not drawn) | -3.3% | -6.5% | 15.3 | 8.6% | 16.9%
NC1C(O)OC(CO)[C@@H](O)[C@@H]1O[C@H]1O[C@@H](C(=O)O)C(O)C(O)C1O (stereo partly drawn) | 7.1% | 16.0% | / | / | /
CCOC(=O)c1ccc(NC(=O)c2sc3nc4n(c(=O)c3c2C)CCC4)cc1 | 18.4µM* | 16.4µM*! | -51.5* | ? | 1.2%
CC(=O)N(C)c1ccc(N=Nc2ccc3ncccc3c2)cc1 | 14.6µM* | ? | ? | -24.4% | -26.3%
CCOC(=O)C1=C(C)NC2=C(C(=O)CCC2)C1c1cccnc1 (stereo not drawn) | -6.0% | -11.2% | 2.6 | 0.4% | 5.4%
CC(C)c1ccc(NC(=O)CNS(=O)(=O)c2ccc(F)cc2)cc1 | 11.6µM* | 16.4µM* | 38.4 | -2.9% | 9.9%
Cc1ccc(NC(=O)CCNS(=O)(=O)c2ccc3c(c2)CCC(=O)N3)cc1 | 15.3% | -8.8% | 9.6 | 27.9% | 16.9%
COc1ccccc1C(=O)N/C(=C/c1ccc(Br)cc1)C(=O)N1CCCC1 | 20.6µM* | 25.9µM* | -14.0 | -24.1% | -20.0%
Cc1cccc(N2CCN(C(=O)c3sc4nc5n(c(=O)c4c3C)CCC5)CC2C)c1 (stereo not drawn) | 13µM* | 16.4µM* | / | / | /
C[C@@]12C(=O)Nc3ccc(Br)cc3C(=O)N1[C@H]1c3cc(Br)ccc3OC[C@@H]1[C@@H]2c1ccccc1 | 14.6µM* | 18.4µM* | -20.2 | -17.9% | ?
CCN(CC)S(=O)(=O)c1ccc(NCc2ccccc2)nc1 | -24.0% | -5.5% | 3.2 | -16.7% | -1.8%
CCc1ccc(NC(=O)CSc2nnc(-c3ccccc3)n2C)cc1 | -1.7% | 15.8µM* | / | / | /
Cc1ccc(CCNC(=O)C(C)n2nc(C)c3c(C)n(-c4ccc(C)cc4)nc3c2=O)cc1 (stereo not drawn) | 20.6µM* | 20.6µM* | / | / | /
COc1ccc(/C=N/NC(=O)c2cccc([N+](=O)[O-])c2)cc1OC | 8.7% | -9.7% | -8.1 | 1.9% | -3.4%
Cc1cc(C)nc(NS(=O)(=O)c2ccc(NC(=O)c3ccccc3O)cc2)n1 | -3.4% | -10.9% | / | / | /
COc1ccccc1NC(c1cccnc1)c1ccc2cccnc2c1O (stereo not drawn) | ? | ? | -24.9 | ? | -15.2%
O=[N+]([O-])c1ccccc1/C=C/C=N/Nc1ccc(S(=O)(=O)Nc2ccc(Cl)cc2)cc1[N+](=O)[O-] | 18.4µM* | 16.4µM* | -13.8 | -4.8% | -7.2%
O=C(c1cccc(NS(=O)(=O)c2cccc(F)c2)c1)N1CCCC1 | 5.8% | 3.0% | 0.0 | 7.5% | 15.9%
